Screening results from PubChem BioAssay.
In the library only some 3.7% were active in any assay of this set; here they are far more common.
TIM10 inh – TIM10 yeast growth inhibition; S. cerevisiae TIM10 strain growth, BacTiter-Glo luminescence, 24 h; inhibition, % at 10 µM; actives 1.4% (n = 330,000); AID 463195;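 active = inhibition of 40% or more at the single tested concentration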;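 also: wild-type TIM10 isogenic control strain grown at permissive 25 °C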
tim23-1 inh – growth inhibitors of tim23-1 mutant yeast. S. cerevisiae tim23-1 growth, BacTiter-Glo luminescence, 24 h. inhibition, % at 20 µM. actives 1.3% (n = 330,000);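 active = growth inhibition of the mutant yeast at or above 50%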;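 also: temperature-sensitive mutant grown at 25 °C; plate controls were DMSO-treated mutant yeast for no effect and medium wells lacking yeast for full effect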
tim10-1 inh – tim10-1 yeast growth inhibition; S. cerevisiae tim10-1 ts strain growth, BacTiter-Glo, 24 h; inhibition, % at 20 µM; actives 2.2% (n = 330,000); AID 463190;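 active = inhibition of at least 40%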;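 also: mutant grown at 25 °C; 0% = DMSO wells with yeast and 100% = wells holding no yeast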
NLRP3 yeast inh – NALP3 inhibition in yeast; Yeast reconstituted NLRP3/ASC/caspase-1, beta-gal luminescence, 24 h; actives 0.39% (n = 330,000); inhibition, % at 10 µM; AID 2825;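 active = inhibition of 50% or more; inactive = inhibition below 50%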;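 also: plate controls were induced DMSO wells for no effect and uninduced yeast grown without galactose for full effect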
PfHsp90 yeast 2 – growth inhibition of yeast expressing Plasmodium Hsp90; S. cerevisiae expressing PfHsp90, BacTiter-Glo ATP, 48 h; yeast lacking PDR1 and PDR3 efflux regulators; actives 0.32% (n = 310,000); inhibition, % at 9.4 µM;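 active = every replicate shows inhibition above about 80%, whatever the replicate mean, limit read from the data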;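 also: 0% = DMSO neutral controls and 100% = 20 µM radicicol positive controls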
tim10-1 conf – tim10-1 yeast growth inhibition, confirmed | shares compounds with tim10-1 inh | S. cerevisiae tim10-1 ts strain growth, BacTiter-Glo, 24 h | inhibition, % at 20 µM | actives 56% (n = 7,400);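 active = inhibition of yeast growth at or above a set limit in either of two repeat tests at 20 µM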;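 also: tim10-1 mutant grown at permissive 25 °C to find synthetic lethal compounds; 0% = DMSO yeast wells and 100% = medium wells without yeast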
* hit, by the source's call.

What do the screens show for `CCC1=NN(S(=O)(=O)c2ccc(C)cc2)C(O)(C(F)(F)F)C1` (stereo unspecified)?
TIM10 inh: -19.2; tim23-1 inh: 9.4; tim10-1 inh: -3.5; NLRP3 yeast inh: 13.2; PfHsp90 yeast 2: 14.7

How did O=C(Cn1cc([N+](=O)[O-])ccc1=O)NCC1COc2ccccc2O1 (stereo unspecified) do in these assays?
TIM10 inh: 5.4; tim23-1 inh: -12.6; tim10-1 inh: -16.1; NLRP3 yeast inh: 14.3

How did CCC(C)c1ccc(NC(=S)Nc2ccc(OC)cc2C)cc1 (stereo unspecified) do in these assays?
TIM10 inh: 31.6; tim23-1 inh: 45.2; tim10-1 inh: 45.5*; NLRP3 yeast inh: 26.7; PfHsp90 yeast 2: 22.3; tim10-1 conf: 36.0*

Results for O=C(Nc1ccc(Oc2cccnc2)cc1)C1CCN(Cc2cc(Cl)ccc2O)CC1 ?
TIM10 inh: 7.5; tim23-1 inh: 12.8; tim10-1 inh: 49.2*; NLRP3 yeast inh: 22.5; PfHsp90 yeast 2: 7.9; tim10-1 conf: -3.7

Results for CN1C(=O)/C(=C/c2cccc(Cl)c2)Sc2ccc(C(=O)N3CCCC3)cc21 ?
TIM10 inh: 10.1; tim23-1 inh: 32.8; tim10-1 inh: 51.9*; NLRP3 yeast inh: 14.2; tim10-1 conf: 9.8

Results for CC(C)Cn1c(-c2csc3ccccc23)n[nH]c1=S ?
TIM10 inh: 34.6; tim23-1 inh: 35.0; tim10-1 inh: 38.1; NLRP3 yeast inh: 22.2; PfHsp90 yeast 2: -6.0

What do the screens show for `Cc1cccc2c1nc(-c1ccccc1)n1cnnc21`?
TIM10 inh: 0.1; tim23-1 inh: 25.7; tim10-1 inh: 40.3*; NLRP3 yeast inh: -12.1; tim10-1 conf: 23.5

What do the screens show for `Cc1ccc(F)c(NC(=O)c2c(-c3ccccc3)noc2C)c1`?
TIM10 inh: 11.9; tim23-1 inh: 37.7; tim10-1 inh: 46.9*; NLRP3 yeast inh: 16.9; PfHsp90 yeast 2: -27.2; tim10-1 conf: 42.9*

How did Cn1c(SCC(=O)C(C)(C)C)nnc1-c1cccnc1 do in these assays?
TIM10 inh: 7.6; tim23-1 inh: -5.4; tim10-1 inh: 4.9; NLRP3 yeast inh: 3.0; PfHsp90 yeast 2: 3.2

What do the screens show for `CCCN(CCC)C(=O)c1cc(-c2ccc3c(c2)OCO3)nc2ccccc12`?
TIM10 inh: 23.6; tim23-1 inh: 42.1; tim10-1 inh: 45.1*; NLRP3 yeast inh: 2.1; PfHsp90 yeast 2: -9.3; tim10-1 conf: 11.2

Results for CCCN(CC(=O)Nc1ccccc1OC)C(=O)c1ccc2[nH]c3c(c2c1)CC(C)CC3 (stereo unspecified) ?
TIM10 inh: 22.7; tim23-1 inh: 43.3; tim10-1 inh: 41.0*; NLRP3 yeast inh: -11.8; PfHsp90 yeast 2: -18.2; tim10-1 conf: 29.9

Results for COc1cccc(Cn2cc(-c3cccc(C(F)(F)F)c3)nn2)c1 ?
TIM10 inh: -1.3; tim23-1 inh: -10.3; tim10-1 inh: 41.9*; NLRP3 yeast inh: 8.4; PfHsp90 yeast 2: -20.1; tim10-1 conf: 22.6

Results for COC(=O)c1ccc(-n2nc(C(F)(F)F)c3c2-c2ccoc2CC3)cc1 ?
TIM10 inh: 19.5; tim23-1 inh: 29.6; tim10-1 inh: 41.0*; NLRP3 yeast inh: 1.1; PfHsp90 yeast 2: -25.2; tim10-1 conf: 25.6

What do the screens show for `Cc1ccc(C(O)P(=O)(OCCC(C)C)c2ccc(N(C)C)cc2)cc1` (stereo unspecified)?
TIM10 inh: 18.4; tim23-1 inh: 33.6; tim10-1 inh: 41.1*; NLRP3 yeast inh: -9.5; PfHsp90 yeast 2: -34.1; tim10-1 conf: 18.6

How did COc1cccc(/C=N/NC(=O)CNC(=O)c2ccc3c(c2)OCCO3)c1O do in these assays?
TIM10 inh: 15.5; tim23-1 inh: 10.2; tim10-1 inh: 17.7; NLRP3 yeast inh: 6.7; PfHsp90 yeast 2: -55.0

How did COc1ccc(NS(=O)(=O)c2cccc(C(=O)NNC(=O)NCCCl)c2)cc1 do in these assays?
TIM10 inh: 0.4; tim23-1 inh: 17.8; tim10-1 inh: -2.1; NLRP3 yeast inh: 5.3; PfHsp90 yeast 2: -17.8

How did CC(C)(C)Cc1nnc(NC(=O)c2ccco2)s1 do in these assays?
TIM10 inh: 27.0; tim23-1 inh: 43.3; tim10-1 inh: 26.0; NLRP3 yeast inh: 12.9; PfHsp90 yeast 2: 12.3

How did COC(=O)c1sccc1NC(=O)c1ccc(C#N)cc1 do in these assays?
TIM10 inh: 18.8; tim23-1 inh: 1.4; tim10-1 inh: -1.0; NLRP3 yeast inh: 8.5; PfHsp90 yeast 2: -3.1

How did CCOC(=O)c1c(NC(=O)/C=C/c2ccc(C)o2)sc(C)c1C do in these assays?
TIM10 inh: 13.0; tim23-1 inh: 14.0; tim10-1 inh: 45.8*; NLRP3 yeast inh: 3.7; PfHsp90 yeast 2: -15.1; tim10-1 conf: 24.5

How did CC1(C)SC(=S)N(NC(=O)Nc2cccc3ccccc23)C1N(O)C(=O)Nc1ccccc1 (stereo unspecified) do in these assays?
TIM10 inh: 23.9; tim23-1 inh: 20.9; tim10-1 inh: 19.5; NLRP3 yeast inh: 7.3; PfHsp90 yeast 2: -6.2

How did Cc1ccc(C(c2c(C)[nH][nH]c2=O)c2c(C)[nH][nH]c2=O)cc1 do in these assays?
TIM10 inh: 11.4; tim23-1 inh: 20.4; tim10-1 inh: 42.1*; NLRP3 yeast inh: 27.4; PfHsp90 yeast 2: 7.5; tim10-1 conf: 29.6

Results for COc1ccc(CCNC(=O)c2cc(Cl)nc3ccccc23)cc1 ?
TIM10 inh: -6.1; tim23-1 inh: 9.7; tim10-1 inh: 19.0; NLRP3 yeast inh: 8.2; PfHsp90 yeast 2: 1.3

How did O=C(c1ccccc1OCc1ccccc1Br)N1CCN(c2ncccn2)CC1 do in these assays?
TIM10 inh: 20.7; tim23-1 inh: 36.8; tim10-1 inh: 20.9; NLRP3 yeast inh: 17.0

Results for C=CCN(CC=C)C(=O)c1ccc(OC2CCN(C(C)=O)CC2)c(OC)c1 ?
TIM10 inh: -9.9; tim23-1 inh: 9.7; tim10-1 inh: 3.9; NLRP3 yeast inh: 6.7; PfHsp90 yeast 2: 8.6

How did CCOc1cccc(/C=N/NC(=S)Nc2cc(S(=O)(=O)N3CCOCC3)ccc2N2CCOCC2)c1O do in these assays?
TIM10 inh: 12.3; tim23-1 inh: 20.1; tim10-1 inh: 43.9*; NLRP3 yeast inh: 20.6; PfHsp90 yeast 2: 8.4; tim10-1 conf: 8.4

What do the screens show for `C/C(=N\OCC(=O)Nc1ccccc1Br)c1cccs1`?
TIM10 inh: -12.3; tim23-1 inh: 2.1; tim10-1 inh: 13.2; NLRP3 yeast inh: 43.2; PfHsp90 yeast 2: 17.3

What do the screens show for `CCOc1ccc(N(C(C)C(=O)NC2CCCCCC2)S(C)(=O)=O)cc1` (stereo unspecified)?
TIM10 inh: -4.7; tim23-1 inh: 14.7; tim10-1 inh: 14.5; NLRP3 yeast inh: -4.3; PfHsp90 yeast 2: -4.9

Results for CC(=O)Nc1ccc(SCC(=O)c2cc(C)n(CC(F)(F)F)c2C)cc1 ?
TIM10 inh: 7.1; tim23-1 inh: 30.5; tim10-1 inh: 29.9; NLRP3 yeast inh: 14.7; PfHsp90 yeast 2: -25.4

How did COc1ccccc1CNC(=O)COc1cccnc1[N+](=O)[O-] do in these assays?
TIM10 inh: 13.6; tim23-1 inh: -0.5; tim10-1 inh: -7.5; NLRP3 yeast inh: 21.8; PfHsp90 yeast 2: -58.9

Results for O=C(NC(=S)NC1CCS(=O)(=O)C1)c1ccccc1 (stereo unspecified) ?
TIM10 inh: 0.4; tim23-1 inh: -11.4; tim10-1 inh: -3.2; NLRP3 yeast inh: 5.7; PfHsp90 yeast 2: -1.0
